From PubChem BioAssay (NCI) come the findings set out here.

Test systems include DU-145 prostate; K-562 leukemia; MALME-3M melanoma; MDA-MB-231 breast; RXF 393 renal; SF-268 CNS; SF-295 CNS; SF-539 CNS; UACC-257 melanoma; M14 melanoma.
Common to all, as to test: NCI-60 one-dose screen, 48 h (100 = growth as untreated, 0 = no growth, -100 = all killed)
Conditions in all cases: 10 µM unless noted

About 83,000 compounds went through this panel and 20% of them were active in at least one assay; those are over-represented in the sample as a whole.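 Single-dose data. Exposure time 48 hours. Values below 10 considered active.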 Values without a mark were called inactive. The source made the active and inactive calls.

As to `CN1CCN(Cc2ccc(NC(=O)c3cncc(C#Cc4cnc(N)c5cnccc45)c3)cc2C(F)(F)F)CC1`, the growth in the experiment with DU-145 prostate is 10%; in the experiment on K-562 leukemia, 1.52% (active); with MALME-3M melanoma it was -75.6% (active); in the experiment on MDA-MB-231 breast, -61.2% (active); in the experiment on RXF 393 renal it was -48.3% (active); with SF-268 CNS, 16.5%. For the same molecule, the growth is 8.91% (active) in the experiment with SF-295 CNS, -73.8% (active) in the experiment on SF-539 CNS, -1.75% (active) with UACC-257 melanoma and -41.6% (active) with M14 melanoma.

For the molecule `O=C(Nc1ccncc1)C(=O)c1cn(S(=O)(=O)c2ccccc2F)c2ccccc12`, the growth in the experiment with DU-145 prostate is 24.9%; with K-562 leukemia, 22.8%; with MALME-3M melanoma, 41.2%; with MDA-MB-231 breast, 39.9%; with RXF 393 renal, 28.6%; in the experiment on SF-268 CNS, 42.2%. The growth with SF-295 CNS was 22.5%; with SF-539 CNS it was 6.94% (active); in the experiment on UACC-257 melanoma, 63.1%; in the experiment on M14 melanoma it was 14.8%.

`CCN(CC)c1ccc(/C=C2\Oc3ccc(O)c(I)c3C2=O)cc1`: the growth is 87% in the experiment with DU-145 prostate; 12.5% with K-562 leukemia; 63.4% in the experiment on MALME-3M melanoma; 65.8% with MDA-MB-231 breast; 63% in the experiment on RXF 393 renal; 71.4% with SF-268 CNS. In addition, the growth in the experiment with SF-295 CNS was 68.9%; with SF-539 CNS, 58.3%; with UACC-257 melanoma it was 80.6%; in the experiment on M14 melanoma it was 28.7%.

On to `COc1ccc(-n2c(=S)sc3c(Cl)nc(C)nc32)c(OC)c1`, for which the growth was 6.39% (active) in the experiment on DU-145 prostate; 2.62% (active) in the experiment with K-562 leukemia; 80.2% in the experiment with MALME-3M melanoma; -14.9% (active) in the experiment with MDA-MB-231 breast; 42.6% in the experiment on RXF 393 renal; 4.67% (active) with SF-268 CNS. In addition, the growth was 85.1% in the experiment with SF-295 CNS, 20% in the experiment with SF-539 CNS, 77.9% in the experiment on UACC-257 melanoma and -18.8% (active) in the experiment with M14 melanoma.

Turning to `CCOC(=O)CC(=O)OC`, the growth was 118% in the experiment with DU-145 prostate; 103% in the experiment on K-562 leukemia; 114% in the experiment with MALME-3M melanoma; 121% with MDA-MB-231 breast; 114% in the experiment with RXF 393 renal; 111% in the experiment with SF-268 CNS. Besides, the growth is 110% with SF-295 CNS, 95.7% in the experiment on SF-539 CNS, 96.9% in the experiment with UACC-257 melanoma and 96.1% in the experiment on M14 melanoma.

As to `COc1ccc(-c2nc(/C=N/Nc3cc(C)nc4ccc(Cl)cc34)c(C)o2)cc1`, the growth is -94.1% (active) in the experiment with DU-145 prostate; -35% (active) in the experiment with K-562 leukemia; -90.9% (active) in the experiment on MALME-3M melanoma; -95.9% (active) in the experiment on MDA-MB-231 breast; -96.8% (active) with RXF 393 renal; -71.8% (active) in the experiment with SF-268 CNS. Further, the growth was -73.5% (active) with SF-295 CNS, -90% (active) with SF-539 CNS, 104% in the experiment on UACC-257 melanoma and -75.6% (active) in the experiment on M14 melanoma.

For the molecule `O=c1[nH]c2ccc(Br)cc2c2c1C(c1ccc(Cl)cc1)c1c(ncn3nc(-c4ccco4)nc13)O2` (stereo not given), the growth was 90% in the experiment with DU-145 prostate; 80% with K-562 leukemia; 77.5% in the experiment with MALME-3M melanoma; 48.6% in the experiment with MDA-MB-231 breast; 59.1% in the experiment on RXF 393 renal; 74.3% in the experiment on SF-268 CNS. Moreover, the growth was 87.9% in the experiment with SF-295 CNS, 65.5% in the experiment on SF-539 CNS, 98.3% with UACC-257 melanoma and 74.9% in the experiment with M14 melanoma.

For `COc1cccc(/C=C2\Oc3cc(OCCCN4CCCC4)ccc3C2=O)c1OC`, the growth was 106% in the experiment with DU-145 prostate; 73% in the experiment with K-562 leukemia; 94% in the experiment on MALME-3M melanoma; 97.2% in the experiment on MDA-MB-231 breast; 93.1% in the experiment with RXF 393 renal; 91.9% in the experiment on SF-268 CNS. Besides, the growth with SF-295 CNS is 97.4%; in the experiment on SF-539 CNS, 94.6%; in the experiment with UACC-257 melanoma, 99.3%; with M14 melanoma, 91.5%.

On to `Cc1ccc(-c2nc(C#N)c(S(=O)(=O)n3nc(-c4ccccc4)cc3N)o2)cc1`, for which the growth is 105% with DU-145 prostate; 13.3% with K-562 leukemia; -34.9% (active) with MALME-3M melanoma; 89% with MDA-MB-231 breast; 85% in the experiment with RXF 393 renal; 101% in the experiment with SF-268 CNS. For the same molecule, the growth is 104% in the experiment with SF-295 CNS, 97% in the experiment on SF-539 CNS, 92.1% in the experiment on UACC-257 melanoma and 83% in the experiment on M14 melanoma.

For `O=c1cc/c(=N\Nc2ccccc2)c(=O)/c1=N/Nc1ccccc1`, the growth is 106% with DU-145 prostate; 105% with K-562 leukemia; 119% in the experiment on MALME-3M melanoma; 100% with MDA-MB-231 breast; 121% in the experiment on RXF 393 renal; 90.5% in the experiment with SF-268 CNS. Also, the growth in the experiment on SF-295 CNS was 122%; with SF-539 CNS, 94.6%; in the experiment on UACC-257 melanoma, 137%; in the experiment with M14 melanoma, 82.2%.

Consider `Cc1cc(N/N=C/c2nc(-c3ccccc3)oc2C)c2cc(Cl)ccc2n1`, for which the growth in the experiment on DU-145 prostate is -31.3% (active); with K-562 leukemia, -29.3% (active); in the experiment on MALME-3M melanoma it was -88.9% (active); with MDA-MB-231 breast, -95.1% (active); with RXF 393 renal it was -88.3% (active); in the experiment with SF-268 CNS it was -60.3% (active). Moreover, the growth in the experiment on SF-295 CNS was -85% (active); in the experiment with SF-539 CNS, 8.72% (active); in the experiment on UACC-257 melanoma, 106%; with M14 melanoma, -87.4% (active).

Regarding `C=C1CCC2C(C)(CO)C(O)CCC2(C)C1C/C=C1/C(=O)OCC1O/C=C/c1ccccc1` (stereo not given), the growth in the experiment with DU-145 prostate was 82.8%; with K-562 leukemia, 22.9%; in the experiment with MALME-3M melanoma, 105%; with MDA-MB-231 breast it was 95.6%; with RXF 393 renal it was 81.2%; with SF-268 CNS, 96.7%. The growth with SF-295 CNS is 92.7%; in the experiment on SF-539 CNS, 96.9%; in the experiment on UACC-257 melanoma it was 83.6%; with M14 melanoma, 86.1%.

For `Cc1cc(N/N=C/c2nc(-c3ccc(Br)cc3)oc2C)c2cc(Cl)ccc2n1`, the growth is 60.7% in the experiment on DU-145 prostate; -17.6% (active) in the experiment on K-562 leukemia; 55.6% in the experiment on MALME-3M melanoma; 67.2% with MDA-MB-231 breast; 85.5% in the experiment with RXF 393 renal; 80% with SF-268 CNS. Besides, the growth is 101% in the experiment on SF-295 CNS, 98.5% with SF-539 CNS, 95.6% in the experiment with UACC-257 melanoma and 40.8% in the experiment with M14 melanoma.
